Most compounds without a hit are left out; they make up all but 7.6% or so of the library.
ELG1 DNA repair = qHTS screen for small molecules that inhibit ELG1-dependent DNA repair in human embryonic kidney (HEK293T) cells expressing luciferase-tagged ELG1. Potency, µM (doses to about 46.1 µM), inactives show at the highest dose activity change, negative = inhibition, most hits filed as inhibitors. 2.3% of 330,000 active. HEK293T ELG1-luciferase reporter, luminescence, 16 h; DNA damage induced by 5-fluorouridine; also: potency is read from the fitted curve at half-maximal effect; % is scaled to controls: 0 for no effect and ±100 for the full control effect; nearly all actives have a fitted effect of over 55% in size
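Step one: seed 2,000 cells per well. Step two: pin-transfer compound or DMSO alongside 5-fluorouridine. Step three: incubate 16 hr, 37 °C, 5% CO2. Step four: add ONE-Glo, wait 30 min, read luminescence.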
VP16 counter = VP16 counterscreen qHTS for inhibitors of ROR gamma transcriptional activity | AID 2546, 2010 | Drosophila S2 Gal4-VP16 UAS-luciferase, luminescence, 20 h | 3.5% of 310,000 active | Potency, µM (series often up to 53.6 µM), without a hit: at the highest dose activity, negative = inhibition, usual class: inhibitors;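 also: Gal4-VP16 expression switched on by copper sulfate through the metallothionein promoter; potency is read from the fitted curve at half-maximal effect; % is scaled to controls: 0 for no effect and ±100 for the full control effect; nearly all actives have a fitted effect of over 50% in size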
Giardia killer = Small Molecules that selectively kill Giardia lamblia: qHTS | Giardia lamblia trophozoite viability | activity change, % at 7.66 µM, hits read low | 0.15% of 340,000 active; in the data active = activity change below about -80%; inconclusive = between about -30% and that limit;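 also: parasites exposed to compound for two days anaerobically before the ATP read; % is scaled to controls: 0 for no effect and ±100 for the full control effect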
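Trophozoites 100 cells/well + cpd; 48 hrs, 37 deg C, anaerobic. ATPLite 1-Step added, 15-30 min RT, luminescence read (ATP-based viability).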
RORgamma inh = qHTS for inhibitors of ROR gamma transcriptional activity. Nuclear receptor ROR-gamma (Mus musculus), P51450. Drosophila S2 Gal4-RORgamma UAS-luciferase reporter, 20 h. Potency, µM (titrated, usually from 53.6 µM), for the others: at the top dose activity change, negative = inhibition, most hits filed as inhibitors. 5.4% of 310,000 active; also: potency is read from the fitted curve at half-maximal effect; % is scaled to controls: 0 for no effect and ±100 for the full control effect; nearly all actives have a fitted effect of over 60% in size
Target sequence (P51450 whole entry, looked up, the tested form may be a part): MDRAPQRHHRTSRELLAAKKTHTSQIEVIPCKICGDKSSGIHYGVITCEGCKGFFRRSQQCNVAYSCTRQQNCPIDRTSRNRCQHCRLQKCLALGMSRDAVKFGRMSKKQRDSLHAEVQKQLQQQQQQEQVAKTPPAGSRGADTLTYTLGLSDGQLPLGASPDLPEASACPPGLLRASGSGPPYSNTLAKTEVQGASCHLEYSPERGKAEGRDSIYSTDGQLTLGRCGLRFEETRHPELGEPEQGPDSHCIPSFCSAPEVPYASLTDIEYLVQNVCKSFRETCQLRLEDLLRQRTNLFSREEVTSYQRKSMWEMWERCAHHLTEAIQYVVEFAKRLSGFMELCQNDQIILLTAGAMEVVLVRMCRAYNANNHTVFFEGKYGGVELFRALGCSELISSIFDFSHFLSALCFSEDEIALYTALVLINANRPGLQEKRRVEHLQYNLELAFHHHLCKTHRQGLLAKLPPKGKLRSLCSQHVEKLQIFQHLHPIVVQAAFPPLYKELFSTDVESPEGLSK
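Drosophila Schneider cells stably carrying a metallothionein-driven Gal4 DBD–ROR gamma fusion and a UAS-Photinus luciferase reporter were exposed to compound for 1 hr, then induced with copper sulfate (700 uM final) for 20 hr at ambient temperature before luminescence reading.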
p53 reactivator = qHTS assay for re-activators of p53 using a Luc reporter; H1299 p53-A138V BP100-luciferase reporter, luminescence, 24 h; Potency, µM (highest dose often 92.2 µM), inactives show at the top dose activity change, positive = activation, most hits filed as activators; 0.063% of 320,000 active; AID 504706, 2011; also: potency is read from the fitted curve at half-maximal effect; % of control where 0% means no effect; nearly all actives have a fitted effect of over 45% in size
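H1299 (p53-null), stable ts p53-A138V + BP100-Luc; 1000 cells/well, Opti-MEM/10% FBS; cpd 4 pt, 1:5; 24 h, 37 deg C, 5% CO2; detection reagent 10 min RT; luminescence.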
BRCA1 expr act = qHTS Assay to Identify Small Molecule Activators of BRCA1 Expression | Potency, µM (series often up to 46.1 µM), without a hit: at the highest dose activation, usual class: activators | MCF7-BRCA1-FFLuc reporter, luminescence, 48 h; response scale: scaled: vehicle 0%, 10 µM genistein 100% | 1.1% of 380,000 active; also: potency is read from the fitted curve at half-maximal effect; nearly all actives have a fitted effect of over 80% in size
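Quantitative HTS in MCF7 cells stably reporting BRCA1 expression via firefly luciferase. Compound treatment lasts 48 h at 37 °C in phenol-red free MEM. Activation is expressed relative to genistein at 10 microM and DMSO.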
Starred values were filed as active, the others as inactive; ? = inconclusive; . = no result given; [ ] = another dose, or the depositor's remark. Unless noted, calls follow the shape of the dose curve; as a rule, active = well fitted curve in the direction sought with a large enough effect; inconclusive = small, poorly fitted or top-dose-only effect, or another doubt; inactive = no such curve, though single readings can be large; an effect the other way counts as inactive or inconclusive.

SMILES	ELG1 DNA repair	VP16 counter	Giardia killer	RORgamma inh	p53 reactivator	BRCA1 expr act
CC(C)(C)CC(C)(C)NC(=S)NC1CCN(Cc2ccccc2)CC1	-5.4%	10µM*	-15.5	14.1µM*	?	-52.3%
COc1ccc(C(=O)Nc2ccc(NC(=O)C3CC3)cn2)cc1	15.4%	0.4%	-7.7	-32.8%	-1.6%	1.7%
COc1ccc(/C=N/NS(=O)(=O)c2ccccc2)cc1OC	18.3µM*	-22.6%	-13.3	?	-0.4%	-22.2%
CC(C)N(C(=O)N1CCC(c2nc(-c3ccncc3)no2)CC1)C(C)C	16.4µM*	4.7%	1.5	29.3%	2.1%	-56.6%
CCc1n[nH]c(=S)n1/N=C/c1ccc(N(C)c2ccccc2)cc1	?	?	-5.2	4.47µM*	4.6%	-37.2%
Oc1cccc(/C=N/NC(=S)Nc2cccnc2)c1O	20.8%	5.62µM*	-12.1	4.47µM*	?	-70.1%
COC(=O)N/N=C/c1ccccc1Cl	-3.6%	15.8%	-13.3	7.6%	14.8%	3.9%
CCOc1cc(/C=N/NC(=O)c2ccc(NC(=O)C3CC3)cc2)ccc1O	-13.0%	-19.2%	-6.8	20.5%	6.6%	-23.7%
COc1ccc2nc(NC(=O)C(NS(=O)(=O)c3cccc4nsnc34)C(C)C)sc2c1 (configuration not stated)	-0.3%	11.2µM*	-23.6	?	0.1%	0.0%
CC(=O)Nc1ncc(Cc2cccc(Cl)c2)s1	16.7%	?	-7.0	-19.8%	4.0%	14.5%
CCn1c(SCC(=O)Nc2ccc(C(C)=O)cc2)nc2nc3c(cc2c1=O)CCCC3	?	?	-1.8	?	?	46.6%
O=C(Nc1cccc(O)c1)c1cc(-c2ccc3c(c2)OCO3)on1	?	1.41µM*	-82.2*	3.98µM*	-10.7%	38.7%
Cc1cc(-n2c(SCC(=O)Nc3ccc(Br)cc3)nc3n[nH]c(C)c3c2=N)ccc1Cl	2.2%	20µM*	-5.7	?	-5.6%	-64.5%
COC(=O)c1ccccc1NC(=O)CC(=O)Nc1ccccc1C(=O)OC	1.0%	-5.3%	-1.4	16.8%	-1.6%	-46.2%
O=C1/C(=N\S(=O)(=O)c2cccs2)C([n+]2ccccc2)=C([O-])c2ccccc21	2.59µM*	?	-7.1	-0.3%	-15.7%	-87.0%
COc1ccc2c(c1)OCC(O)(c1ccccc1)C2=O (configuration not stated)	.	.	12.7	.	.	7.2%
Cc1ccc(NC(=S)NC2CCCCC2)cc1S(=O)(=O)N(C)C	?	?	0.0	12.6µM*	1.6%	51.4%
CCCCn1nnc(NC(=O)c2ccco2)n1	?	-0.9%[0.365 µM]	22.5	-21.6%	?	58.0%
O=C(/C=C/c1ccccc1)Nc1ccc(Br)cn1	?	-2.7%	-17.0	14.0%	0.0%	1.41µM*
O=C(NCC1CCCO1)c1cc(-c2ccccc2F)no1 (configuration not stated)	?	-8.0%	12.6	8.9%	?	12.6µM*
COc1ccc(N2CCN(C(=O)CSc3nnc(-c4cc5ccccc5cc4O)n3C)CC2)cc1	11.2µM*	?	5.0	?	3.3%	-61.2%
CC(C)C1=CC(=NS(=O)(=O)c2cccc([N+](=O)[O-])c2)C=C(C(C)C)C1=O	-9.5%	4.1%	-6.0	-25.9%	0.3%	0.6%
CC(=O)NCCc1c[nH]c2ccc(OCc3ccccc3)cc12	.	.	-23.0	.	.	-12.2%
Nc1nnc2cc(Cl)ccc2n1	.	.	6.4	.	.	-12.4%
O=C(Nc1ncc(Cc2cccc(Cl)c2Cl)s1)C1CCCO1 (configuration not stated)	?	-15.6%	-7.7	?	11.9%	?
SMILES	ELG1 DNA repair	VP16 counter	Giardia killer	RORgamma inh	p53 reactivator	BRCA1 expr act
CCOc1ccc(S(=O)(=O)N2CCOCC2)cc1NC(=O)C1=COCCO1	?	.	-6.7	.	-9.4%	-3.3%
COc1cc(C(=O)Nc2ccc(C(=O)NCC3CCCO3)cc2)cc(OC)c1OC (configuration not stated)	11.6%	.	20.0	.	.	-25.2%
O=[N+]([O-])c1nn(-c2ccccc2)n(O)c1=NC1CCN(Cc2ccccc2)CC1	?	19.3%[10 µM]	-85.4*	-4.3%	11.2%	-79.3%
CCOc1ccccc1C=NNC(=O)C(=O)NN=Cc1ccccc1OCC	.	.	-3.2	.	.	-26.5%
Cc1nn(C)c(Cl)c1CN1CCCC(C(=O)Nc2cccc(-n3cccn3)c2)C1 (configuration not stated)	16.4µM*	-1.7%	-9.5	-0.3%	-7.2%	-31.3%
COc1ccccc1OCCn1cc(/C=N/NC(N)=S)c2ccccc21	18.3µM*	2µM*	4.3	0.501µM*	-2.0%	-61.0%
O=C(CSc1nc2ccccc2c(=O)n1CCC(=O)N1CCN(c2ccccc2)CC1)NCC1CCCO1 (configuration not stated)	-12.2%	0.5%	0.2	19.1%	-4.6%	-3.3%
Cc1ccc(CN2C(=O)N/C(=C\c3ccc(N4CCOCC4)cc3)C2=O)cc1	?	11.2µM*	-3.5	-72.5%	-3.3%	-36.6%
CN(C)C(=O)c1cccc(-c2csc(N3CCC(C(N)=O)CC3)n2)c1	?	.	1.9	.	6.1%	59.1%

Bioassay records (PubChem)
